# Only some compounds are listed: those with a hit (about 5.7% of all), similar ones and a draw of the others.
# Giardia kill: kills Giardia lamblia | Giardia lamblia trophozoite viability | activity change, % at 7.66 µM, hits read low | actives 0.15% (n = 340,000); in the data active = activity change below about -80%; inconclusive = between about -30% and that limit;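 also: parasites exposed to compound for two days anaerobically before the ATP read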
#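 Trophozoite viability was measured as ATP-dependent luminescence, read 15-30 min after reagent addition. Before that, parasites at 100 cells/well were exposed to compounds for 48 h, anaerobically, at 37 deg C.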
# KB-V1 MDR tox: KB-V1 MDR subline cytotoxicity; Potency, µM (top dose mostly 46.1 µM), most hits filed as cytotoxic; actives 3.4% (n = 400,000); KB-V1 MDR cells viability, CellTiter-Glo, 72 h; AID 1347076; also: potency is read from the fitted curve at half-maximal effect; nearly all actives have a fitted effect of over 60% in size
#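 Following 72 h at 37 degrees C with compound, KB-V1 cell viability was read by CellTiter-Glo luminescence, medium being phenol-red-free DMEM plus 10% FBS; concentration-response parameters came from normalized, curve-fitted qHTS data.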
# KB-3-1 cytotox: KB-3-1 parental cell cytotoxicity; KB-3-1 viability, CellTiter-Glo ATP luminescence, 72 h; actives 1.4% (n = 400,000); Potency, µM (highest dose often 46.1 µM), hits mostly cytotoxic; AID 1347075; also: potency is read from the fitted curve at half-maximal effect; nearly all actives have a fitted effect of over 60% in size
#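 Parental KB-3-1 viability, qHTS format: 72 h compound exposure, 37 °C; CellTiter-Glo; media-only wells and DMSO plates as controls; concentration-effect fits on corrected data.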
# A549 tox: kills or reduces viability of A549 cells in Nrf2 counter-screen; A549 ARE-Fluc cells, CellTiter-Fluor viability, 18-24 h; Potency, µM (titrated, usually from 46 µM), for the others: top-dose activity change, negative = cytotoxicity, hits mostly inhibitors; actives 0.16% (n = 390,000); AID 504648; also: potency is read from the fitted curve at half-maximal effect
#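 A549 ARE_Fluc cells in 5% FBS OPTI-MEM were exposed to compounds in concentration-response for 18-24 h at 37 deg C. Viability was read by CellTiter-Fluor fluorescence (Ex 405/Em 525) after 30 min, before the luciferase read.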
# PI4K2A inh: PI4K2A (human) kinase inhibition; Q9BTU6; purified PI4K2A, ADP-Glo luminescence, 1 h; stronger effect = lower value; activity change, negative = inhibition, % at 76.9 µM; actives 0.13% (n = 420,000); in the data active = activity change below about -50%; inconclusive = mostly about -30% to -49%;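 also: -100% = wells without enzyme as full effect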
# Target sequence (Q9BTU6 whole entry, looked up): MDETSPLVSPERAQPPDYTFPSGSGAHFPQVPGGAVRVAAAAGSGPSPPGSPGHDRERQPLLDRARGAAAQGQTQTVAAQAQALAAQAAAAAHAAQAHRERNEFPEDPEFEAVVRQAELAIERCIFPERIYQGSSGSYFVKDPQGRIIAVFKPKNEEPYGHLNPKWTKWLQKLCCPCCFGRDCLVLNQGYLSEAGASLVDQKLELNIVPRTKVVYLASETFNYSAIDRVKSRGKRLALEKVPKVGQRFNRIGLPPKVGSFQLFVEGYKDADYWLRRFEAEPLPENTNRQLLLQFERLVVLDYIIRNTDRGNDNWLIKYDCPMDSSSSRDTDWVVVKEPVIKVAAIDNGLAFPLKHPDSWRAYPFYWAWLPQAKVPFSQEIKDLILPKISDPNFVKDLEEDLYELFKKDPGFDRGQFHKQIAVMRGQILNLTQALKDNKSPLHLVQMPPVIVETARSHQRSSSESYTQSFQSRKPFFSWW
#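 In this quantitative HTS, ADP production by PI4K2A was quantified luminescently after 1 h at ambient temperature; 100 microM adenosine served as plate-quality control.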
# Nrf2 inh: Nrf2 pathway inhibition; A549 ARE-Fluc reporter, luciferase luminescence, 18-24 h; Potency, µM (titrated, usually from 46 µM), for inactives: at the highest dose activity change, negative = inhibition, most hits filed as inhibitors; actives 2.1% (n = 360,000); also: potency is read from the fitted curve at half-maximal effect; nearly all actives have a fitted effect of over 60% in size
#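 Two sequential reads on A549 ARE_Fluc cells exposed to compound for 18-24 h: a CellTiter-Fluor fluorescence read for viability, then a luciferase luminescence read for Nrf2/ARE activity.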
# Numbers without * were called inactive; i = inactive; ? = inconclusive; . = no result shown. Unless noted, calls follow the shape of the dose curve; as a rule, active = well fitted curve in the direction sought with a large enough effect; inconclusive = small, poorly fitted or top-dose-only effect, or another doubt; inactive = no such curve, though single readings can be large; an effect the other way counts as inactive or inconclusive. Unless noted, % is scaled to controls: 0 for no effect and ±100 for the full control effect.
SMILES,Giardia kill,KB-V1 MDR tox,KB-3-1 cytotox,A549 tox,PI4K2A inh,Nrf2 inh
Nn1c(SCC(=O)Nc2cccc3ccccc23)nnc1-c1n[nH]c2c1CCC2,.,.,.,.,5,.
Cc1c(C(=O)NC(C)C)c(-c2ccccc2)nn1-c1ccccc1,-5,21µM*,i,-2%,2,-8%
CC(C)(C)c1ccc(C(=O)N/N=C/c2cccc(Cl)c2)cc1,-3,23µM*,?,?,7,?
COc1ccc(CCNC(=O)C/C(C)=N/NC(=O)COc2ccc(C)cc2Br)cc1OC,-17,i,i,-3%,0,-25%
Cc1cc([N+](=O)[O-])ccc1NC(=O)CN1C2CCC1CC(NC(=O)NC13CC4CC(CC(C4)C1)C3)C2 (stereo not drawn),-4,i,?,-18%,-2,16µM*
Cc1ccc2cc(C)c3nnc(SCC(=O)Nc4nc5c(s4)CCCC5)n3c2c1C,-9,18µM*,i,?,-14,-3%
Cc1cc(C)c(C)c(S(=O)(=O)N2CCN(CC(=O)Nc3ccc([N+](=O)[O-])cc3)CC2)c1C,20,i,i,-1%,-3,7%
Cc1ccccc1-n1c(=O)n(Cc2ccco2)c(=O)c2[nH]cnc21,5,i,i,4%,4,5%
O=S(=O)(c1ccc(Nc2ccc(-c3ccc4c(c3)OCCO4)nn2)cc1)N1CCCC1,-21,?,i,?,4,?
COc1ccc(N2CCN(C(=O)Oc3ccc([N+](=O)[O-])cc3)CC2)cc1,.,i,i,.,-1,.
CCc1cc(=O)oc2cc3oc(C)c(C)c3cc12,14,?,i,5%,3,9%
COc1cc(/C=N/N=C(/C(=O)c2ccccc2)c2ccccc2)cc(OC)c1O,-18,9.2µM*,i,-2%,4,10%
CCOc1ccc(Cc2c(Cl)nc(SC)nc2N(C)C)cc1,8,12µM*,12µM*,15%,9,13µM*
CCc1ccc(C(=O)c2cn(CC(=O)Nc3ccc4c(c3)OCCO4)c3ccc(C)cc3c2=O)cc1,.,?,i,0%,-1,13%
Cc1ccc(C(NC(=O)C(C)C)c2cc([N+](=O)[O-])c3cccnc3c2O)cc1 (stereo not drawn),-2,?,?,?,3,18µM*
O=C(Nc1cccc([S+](=O)([O-])Nc2ccccc2F)c1)c1ccccc1,.,i,i,.,.,.
CN(C)c1ccc2nc3ccc(=O)cc-3sc2c1,.,16µM*,?,.,-26,.
Nc1ccccc1/C=C/c1ccnc2ccccc12,.,i,?,.,.,.
COc1ccc(C2C=C3CNS(=O)(=O)C3CC2OC(=O)c2cccc(C)c2)cc1 (stereo not drawn),-8,.,.,1%,.,-9%
Cc1oc(=O)oc1COC(=O)[C@@H]1N2C(=O)[C@@H](NC(=O)[C@H](N)c3ccccc3)[C@H]2SC1(C)C,.,.,.,.,1,.
O=C(OC12CCCN(C1)/C(=C/c1cccc(Cl)c1)C2)C1CCCC1 (stereo not drawn),.,.,.,.,1,.
CCOC(=O)C1=C(CN2CCN(c3ccc(Cl)cc3)CC2)NC(=O)NC1c1ccc(F)cc1 (stereo not drawn),.,?,?,?,-1,?
Cc1ccc2nccnc2c1,.,16µM*,?,.,.,.
Cc1cccc(N2CCN(c3cc(C)nc4c(-c5ccc(Cl)cc5)c(C)nn34)CC2C)c1 (stereo not drawn),.,.,.,3%,-11,.
COC(=O)[C@]12C[C@H](CC(=O)NCc3cccc4ccccc34)C(=O)N(Cc3ccco3)C1=C[C@H](COCc1ccccc1)O[C@@H]2C,.,.,.,.,-5,.
SMILES,Giardia kill,KB-V1 MDR tox,KB-3-1 cytotox,A549 tox,PI4K2A inh,Nrf2 inh
CCOC(=O)c1c(-c2cccs2)csc1NC(=O)CSc1ncn[nH]1,-22,21µM*,i,0%,2,.
O=C(Nc1cccc(Cl)c1)Nc1cnccn1,3,i,i,7%,2,?
CN(C)c1ccc(/C=C/c2ccc3cc(N)ccc3n2)cc1,.,i,i,.,.,.
CC1CC(=O)N(CC(=O)NCc2ccc3c(c2)OCO3)c2ccccc2S1 (stereo not drawn),-1,21µM*,i,0%,2,-20%
COc1cc(NC(=O)CSc2c3c(nc4ccccc24)CCC3)cc(OC)c1OC,-26,15µM*,i,-2%,6,?
Cc1ccc(-c2cnn(-c3cccc(C(F)(F)F)c3)c2N)cc1,-1,16µM*,i,-10%,-1,4%
N=c1n(Cc2ccccc2)c2ccccc2n1Cc1ccccc1,14,18µM*,?,-11%,-5,-23%
CCOc1ccc(C(=O)NCC(=O)NCCSc2ccc(Br)cc2)cc1OCC,8,3.7µM*,i,4%,-6,-3%
COCCNC(=O)NC1(C(F)(F)F)Oc2ccc(Cl)cc2O1 (stereo not drawn),-18,?,23µM*,-16%,-2,14%
Brc1ccc(-c2cn3c(n2)CCc2ccc4cccnc4c2-3)cc1,4,16µM*,i,1%,12,18%
Cc1ccc(C(=O)c2cccc(N)c2)cc1C,6,i,i,0%,-3,5.8µM*
CC(C)Oc1ccc(CNC(=O)c2ccc(CS(=O)Cc3ccccc3Cl)o2)cc1 (stereo not drawn),.,.,.,1%,-1,?
O=C(Nc1ccc(N2CCCCC2)cc1)c1ccc([N+](=O)[O-])o1,-85*,?,?,?,-14,?
COc1ccccc1C(=O)Nc1nc2ccccc2s1,?,?,?,3%,-71*,6.5µM*
CC(C)OC(=O)c1cc(NC(=S)Nc2ccc([N+](=O)[O-])cc2)cc(C(=O)OC(C)C)c1,-6,?,?,?,-1,16µM*
Cc1ccc(NC(=O)c2cc3c([nH]c2=O)CC(c2ccccc2)CC3=O)cc1 (stereo not drawn),.,i,?,.,.,.
O=c1[nH]sc2cc(Cl)ccc12,.,.,.,.,0,.
COc1ccccc1-c1ccc2c(c1)C(C)(Cc1cc(Cl)ccc1C(F)(F)F)C(=O)N2 (stereo not drawn),.,21µM*,?,.,5,.
Nc1c(C(=O)Nc2ccccc2)nnn1Cc1ccc(F)cc1Cl,.,.,.,8%,-6,?
CCOC(=O)CC1(C)Oc2cc(Cl)ccc2N1S(=O)(=O)c1ccc(C)cc1 (stereo not drawn),.,?,18µM*,.,-2,.
Nc1ccc(S(=O)(=O)N2CCCN(S(=O)(=O)c3ccc4c(c3)OCCO4)CC2)cc1,.,.,.,-14%,.,-8%

# Assay outcomes from PubChem BioAssay.
